For assay [1], the target named is Phospholipid hydroperoxide glutathione peroxidase GPX4 (Homo sapiens) (UniProt P36969). Briefly: Primary qHTS Assay for Inhibitors of Recombinant Selenoprotein Glutathione Peroxidase 4 (GPX4) (AID 1845192). Also: nearly all actives have a fitted effect of over 65% in size. As to conditions: recombinant GPX4, GR-coupled NADPH fluorescence, 15 min; series mostly up to 50 µM. The method in brief:
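qHTS, GR-coupled: GPX4 200 nM + cpd 30 min RT → GSH 1 mM, NADPH 0.5 mM, GR 100 nM → CHP 0.5 mM start; fluor 340/450 at t0 and t15 min; no-enzyme wells as control.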

The nature of assay [2]: Quantitative High-Throughput drug screen in 47 multiple myeloma cell lines against the NCATS MIPE library collection: EJM_DSMZ cell viability assay (AID 1918926; also: nearly all actives have a fitted effect of over 30% in size). As to conditions: EJM myeloma cell viability, CellTiter-Glo ATP, 48 h; series mostly up to 45.8 µM. The method in brief:
(§1)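 Myeloma cell lines, 500 cells per well, exposed to MIPE 4.0 library compounds for 48 h at 37C, 5% CO2. Viability from ATP by CellTiter-Glo luminescence; normalised to DMSO (100%) and media-only (0%) wells.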
In general terms: ATP-based viability assays read luminescence as a measure of living cells.

The nature of assay [3]: Quantitative High-Throughput drug screen in 47 multiple myeloma cell lines against the NCATS MIPE library collection: ARD_JJKsccE7 cell viability assay (AID 1918929; also: potency is read from the fitted curve at half-maximal effect). As to conditions: ARD myeloma cell line viability, CellTiter-Glo, 48 h; series mostly up to 45.8 µM. In a few lines: as §1
Assay [4] in a line: Quantitative High-Throughput drug screen in 47 multiple myeloma cell lines against the NCATS MIPE library collection: Karpas620_DSMZ cell viability assay (AID 1918959). Also: nearly all actives have a fitted effect of over 30% in size. Also: potency is read from the fitted curve at half-maximal effect. As to conditions: Karpas620 myeloma viability, CellTiter-Glo ATP luminescence, 48 h; series mostly up to 45.8 µM. In a few lines:
(§2)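 qHTS of the MIPE 4.0 collection: 500 myeloma cells/well, 48 h drug exposure at 37C in 5% CO2, then CellTiter-Glo for 5 min at room temperature before luminescence reading.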

A short description of assay [5]: Quantitative High-Throughput drug screen in 47 multiple myeloma cell lines against the NCATS MIPE library collection: JIM3_ECACC cell viability assay (AID 1918963; also: nearly all actives have a fitted effect of over 35% in size; also: potency is read from the fitted curve at half-maximal effect). As to conditions: JIM3 myeloma viability, CellTiter-Glo ATP, 48 h; series mostly up to 45.8 µM. The method in brief: as §2
Assay [6] in a line: Quantitative High-Throughput drug screen in 47 multiple myeloma cell lines against the NCATS MIPE library collection: H1112_PLB cell viability assay (AID 1918967; also: nearly all actives have a fitted effect of over 30% in size; also: potency is read from the fitted curve at half-maximal effect). As to conditions: H1112 myeloma cells viability, ATP luminescence, 48 h; series mostly up to 45.8 µM. In a few lines: as §1
The nature of assay [7]: Quantitative High-Throughput drug screen in 47 multiple myeloma cell lines against the NCATS MIPE library collection: Delta47_JCRB cell viability assay (AID 1918925; also: nearly all actives have a fitted effect of over 45% in size; also: potency is read from the fitted curve at half-maximal effect). As to conditions: Delta47 myeloma viability, CellTiter-Glo ATP, 48 h; series mostly up to 45.8 µM. In a few lines: as §1
The nature of assay [8]: Quantitative High-Throughput drug screen in 47 multiple myeloma cell lines against the NCATS MIPE library collection: AMO1_DSMZ cell viability assay (AID 1918927; also: nearly all actives have a fitted effect of over 30% in size; also: potency is read from the fitted curve at half-maximal effect). As to conditions: AMO1 myeloma cells viability, CellTiter-Glo ATP luminescence, 48 h; series mostly up to 45.8 µM. In a few lines:
as §1

The nature of assay [9]: Quantitative High-Throughput drug screen in 47 multiple myeloma cell lines against the NCATS MIPE library collection: KMM1_JCRB cell viability assay (AID 1918960). Also: nearly all actives have a fitted effect of over 30% in size. Also: potency is read from the fitted curve at half-maximal effect. As to conditions: KMM1 myeloma viability, CellTiter-Glo ATP luminescence, 48 h; series mostly up to 45.8 µM. The method in brief:
(§3)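 Each line was plated at 500 cells/well and treated 48 h with library drugs. Viability came from CellTiter-Glo luminescence relative to DMSO and cell-free medium controls.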

A short description of assay [10]: Quantitative High-Throughput drug screen in 47 multiple myeloma cell lines against the NCATS MIPE library collection: JIM1_ECACC cell viability assay (AID 1918964). As to conditions: JIM1 myeloma viability, CellTiter-Glo ATP luminescence, 48 h; series mostly up to 45.8 µM. The method in brief:
as §1

Assay [11] in a line: Quantitative High-Throughput drug screen in 47 multiple myeloma cell lines against the NCATS MIPE library collection: JJN3_DSMZ cell viability assay (AID 1918966; also: nearly all actives have a fitted effect of over 50% in size; also: potency is read from the fitted curve at half-maximal effect). As to conditions: JJN3 myeloma cells viability, CellTiter-Glo ATP, 48 h; series mostly up to 45.8 µM. In a few lines:
as §1

A short description of assay [12]: Quantitative High-Throughput drug screen in 47 multiple myeloma cell lines against the NCATS MIPE library collection: KHM11_PLB cell viability assay (AID 1918962). Also: nearly all actives have a fitted effect of over 35% in size. Also: potency is read from the fitted curve at half-maximal effect. As to conditions: KHM11 myeloma cell viability, CellTiter-Glo ATP luminescence, 48 h; series mostly up to 45.8 µM. In a few lines: as §2
Assay [13] can be described thus: Quantitative High-Throughput drug screen in 47 multiple myeloma cell lines against the NCATS MIPE library collection: INA6_PLB cell viability assay (AID 1918965; also: nearly all actives have a fitted effect of over 55% in size; also: potency is read from the fitted curve at half-maximal effect). As to conditions: INA6 myeloma viability, CellTiter-Glo ATP luminescence, 48 h; series mostly up to 45.8 µM. The method in brief: (§4)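 Luminescent ATP measurement with CellTiter-Glo gives viability, scaled between DMSO-only wells (100%) and media-only wells (0%). Cells, 500 per well, faced library compounds for 48 hours at 37C.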

Assay [14] is described as follows: Quantitative High-Throughput drug screen in 47 multiple myeloma cell lines against the NCATS MIPE library collection: ARP1_JJKsccF8 cell viability assay (AID 1918928; also: nearly all actives have a fitted effect of over 40% in size; also: potency is read from the fitted curve at half-maximal effect). As to conditions: ARP1 myeloma cells viability, CellTiter-Glo ATP, 48 h; series mostly up to 45.8 µM. In a few lines:
as §3

The nature of assay [15]: Quantitative High-Throughput drug screen in 47 multiple myeloma cell lines against the NCATS MIPE library collection: FR4_PLB cell viability assay (AID 1918924; also: nearly all actives have a fitted effect of over 35% in size). As to conditions: FR4_PLB myeloma cells viability, CellTiter-Glo ATP, 48 h; series mostly up to 45.8 µM. The method in brief: as §2
The nature of assay [16]: Quantitative High-Throughput drug screen in 47 multiple myeloma cell lines against the NCATS MIPE library collection: Karpas417_ECACC cell viability assay (AID 1918961). As to conditions: Karpas417 myeloma viability, CellTiter-Glo ATP luminescence, 48 h; viability (% of DMSO): at 45.8 µM (top of the series). In a few lines:
as §4

For 17 molecules, Potency results are on record in PubChem BioAssay (NCATS).

Results filed as inconclusive are left out. Calls of active or inactive are those of the source. Calls follow the shape of the dose curve; as a rule, active = well fitted curve in the direction sought with a large enough effect; inconclusive = small, poorly fitted or top-dose-only effect, or another doubt; inactive = no such curve, though single readings can be large; an effect the other way counts as inactive or inconclusive.

Sequence of Phospholipid hydroperoxide glutathione peroxidase GPX4 (Homo sapiens) (P36969 whole entry, looked up): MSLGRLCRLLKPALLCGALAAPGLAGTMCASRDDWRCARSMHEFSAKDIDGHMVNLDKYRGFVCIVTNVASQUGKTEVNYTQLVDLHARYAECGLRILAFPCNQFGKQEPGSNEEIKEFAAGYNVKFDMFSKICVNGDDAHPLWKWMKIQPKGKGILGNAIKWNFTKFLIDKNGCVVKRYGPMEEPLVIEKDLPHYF

In the case of `Fc1ccc([C@@H]2CCNC[C@H]2COc2ccc3c(c2)OCO3)cc1`, the Potency result in assay [1], in [2], in assay [3], in assay [4] and in assay [5] was “inactive” in each case. Moreover, the Potency in [6] was 10.5 µM (active).
In the case of `CC[N+](CC)(CC)CCOc1cccc(OCC[N+](CC)(CC)CC)c1OCC[N+](CC)(CC)CC`, the Potency entry in [1], in assay [7], in [2], in assay [8], in assay [3] and in [9] was “inactive” in each case. Besides, the Potency result in [5], in assay [10], in [11] and in [6] was “inactive” each time.
As for `N[C@@H](Cc1c[nH]c2ccc(O)cc12)C(=O)O`, the Potency entry in [1], in assay [7], in assay [2], in [12], in assay [10] and in [13] was “inactive” each time. Also, the Potency result in assay [6] was “inactive”. Further, the Potency in [9] is 18.7 µM (active).
In the case of `COc1ccccc1OCCNCC(O)COc1cccc2[nH]c3ccccc3c12` (stereo not given), the Potency result in assay [1] and in assay [12] was “inactive” in each case. Besides, the Potency in assay [6] is 16.6 µM (active).
Regarding `CC(C)Cc1ccc(C(C)C(=O)O)cc1` (stereo not given), the Potency result in [1], in [7], in assay [8], in assay [14], in assay [3] and in assay [9] was “inactive” each time. Besides, the Potency entry in assay [5] and in assay [6] was “inactive” in each case. In addition, the Potency in [13] was 1.62 µM (active).
On to `CCOC(=O)c1ncn2c1CN(C)C(=O)c1cc(F)ccc1-2`, for which the Potency entry in assay [1], in [7], in assay [8], in assay [3], in assay [4] and in assay [9] was “inactive” each time. For the same molecule, the Potency entry in assay [5], in assay [10], in assay [13] and in assay [6] was “inactive” in each case. In addition, the Potency in [14] is 16.6 µM (active).
As for `COc1cc2nc(N3CCN(C(=O)c4ccco4)CC3)nc(N)c2cc1OC`, in assay [1], the Potency entry was “inactive”. Besides, the Potency in assay [7] was 10.5 µM (active); in assay [8], 5.9 µM (active); in [14] it was 26.4 µM (active); in [3], 9.35 µM (active); in [4] it was 5.26 µM (active); in assay [9], 9.35 µM (active). For the same molecule, the Potency in assay [12] was 10.5 µM (active); in [5] it was 9.35 µM (active); in assay [13], 8.33 µM (active); in assay [6], 16.6 µM (active).
`CN(C)CCC=C1c2ccccc2C=Cc2ccccc21`: the Potency result in [1], in [2], in assay [3], in [4], in [9] and in assay [12] was “inactive” throughout. In addition, the Potency is 0.0235 µM (active) in [8] and 18.7 µM (active) in [11].
Take `O=c1c(-c2ccc(O)cc2)coc2cc(O)cc(O)c12`: the Potency result in assay [1], in [7], in [2], in assay [4], in [12] and in assay [5] was “inactive” each time. Also, the Potency entry in assay [6] is “inactive”. Also, the Potency in [8] is 16.6 µM (active); in [3], 14.8 µM (active).
Take `CN1CCN2c3ccccc3Cc3ccccc3C2C1` (stereo not given): the Potency result in assay [1] is “inactive”. Also, the values for the Potency in [5] and in [6] were 20.9 µM (active) and 23.5 µM (active), respectively.
Regarding `CN(C)C(=N)N=C(N)N`, the Potency entry in assay [15], in [7], in assay [2], in [8], in assay [3] and in [9] was “inactive” throughout. The Potency result in assay [13] and in [6] was “inactive” each time.
On to `CC1(CN2CCC(n3c(=O)[nH]c4ccccc43)CC2)OCc2ccccc2-n2cccc21` (stereo not given), for which the Potency result in assay [1], in [14], in assay [3], in [9], in assay [12] and in assay [5] was “inactive” each time. Besides, the values for the Potency in assay [13] and in assay [6] were 14.8 µM (active) and 8.33 µM (active), respectively.
In the case of `Cn1c(=O)c2c(ncn2C)n(C)c1=O`, the Potency entry in assay [1], in assay [2], in assay [8], in assay [14], in assay [3] and in [4] was “inactive” each time. For the same molecule, the Potency entry in assay [9], in [12], in assay [5], in [13], in assay [11] and in [6] was “inactive” throughout.
As to `Cc1cnc(C(=O)NCCc2ccc(S(=O)(=O)NC(=O)NC3CCCCC3)cc2)cn1`, the Potency result in assay [1], in assay [8], in assay [3], in assay [4] and in assay [16] was “inactive” in each case. The Potency in assay [14], in assay [9] and in assay [5] was 18.7 µM (active) throughout.
As for `CN1CCC(=C2c3ccccc3C=Cc3ccccc32)CC1`, the Potency entry in [1], in [3] and in assay [16] was “inactive” in each case. In addition, the Potency in assay [7] is 9.35 µM (active); in assay [13], 11.8 µM (active); in assay [6], 11.8 µM (active).
In the case of `NC(CO)C(=O)NNCc1ccc(O)c(O)c1O` (stereo not given), the Potency entry in assay [1], in [7], in [8], in assay [3], in assay [12] and in assay [5] was “inactive” each time. For the same molecule, the Potency entry in assay [13] and in assay [6] was “inactive” throughout. Also, the Potency in assay [14] was 23.5 µM (active); in assay [11], 11.8 µM (active).
For `NCCCCCC(=O)O`, the Potency result in assay [1], in assay [2], in assay [8], in assay [3], in assay [4] and in assay [9] was “inactive” each time. The Potency entry in [5], in [10] and in assay [6] was “inactive” throughout. In assay [11], the Potency was 0.0187 µM (active).
